Source: PubChem
Most compounds without a hit are left out; they make up all but 9.2% or so of the library.
SMN2 splice enh = qHTS Assay for Enhancers of SMN2 Splice Variant Expression; Potency, µM (titrated, usually from 46.1 µM), for the others: at the highest dose activity change, positive = activation, hits mostly activators; hit rate 2.8% among 210,000; HEK293 SMN2-luciferase splicing reporter, luminescence, 30-36 h; note: % of control where 0% means no effect; nearly all actives have a fitted effect of over 55% in size
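HEK293 cells carry an SMN2 minigene-luciferase reporter in which exon 7 inclusion puts luciferase in frame. Cells were seeded at 2000 cells/well, attached for 10-12 hours, then exposed to compounds for 30-36 hours at 37C before ONE-Glo luminescence.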
ELG1 genotoxic = qHTS screen for small molecules that induce genotoxicity in human embryonic kidney (HEK293T) cells expressing luciferase-tagged ELG1 | Potency, µM (doses to about 46 µM), for inactives: top-dose activity change, positive = activation, hits mostly activators | HEK293T ELG1-luciferase reporter, luminescence, 16 h | AID 504466, 2011 | hit rate 1.3% among 330,000; note: % of control where 0% means no effect; nearly all actives have a fitted effect of over 60% in size
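Quantitative HTS format in 1536-well plates. HEK293T ELG1-luciferase reporter cells receive test compound and are incubated 16 hr at 37 °C, 5% CO2; ONE-Glo added, 30 min room temperature, then luminescence read.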
FLuc counter = qHTS profiling assay for firefly luciferase inhibitor/activator using purifed enzyme and Km concentrations of substrates (counterscreen for miR-21 project); Luciferin 4-monooxygenase (Photinus pyralis), P08659; Potency, µM (doses to about 57.5 µM), for inactives: at the top dose activity change, negative = inhibition, usual class: inhibitors; hit rate 6.9% among 360,000; purified FLuc, Km substrates, luminescence inhibition; AID 588342, 2011;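 note: plate controls were vehicle for no effect and reference inhibitor for full effect; nearly all actives have a fitted effect of over 55% in size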
Target sequence (P08659 whole entry, looked up): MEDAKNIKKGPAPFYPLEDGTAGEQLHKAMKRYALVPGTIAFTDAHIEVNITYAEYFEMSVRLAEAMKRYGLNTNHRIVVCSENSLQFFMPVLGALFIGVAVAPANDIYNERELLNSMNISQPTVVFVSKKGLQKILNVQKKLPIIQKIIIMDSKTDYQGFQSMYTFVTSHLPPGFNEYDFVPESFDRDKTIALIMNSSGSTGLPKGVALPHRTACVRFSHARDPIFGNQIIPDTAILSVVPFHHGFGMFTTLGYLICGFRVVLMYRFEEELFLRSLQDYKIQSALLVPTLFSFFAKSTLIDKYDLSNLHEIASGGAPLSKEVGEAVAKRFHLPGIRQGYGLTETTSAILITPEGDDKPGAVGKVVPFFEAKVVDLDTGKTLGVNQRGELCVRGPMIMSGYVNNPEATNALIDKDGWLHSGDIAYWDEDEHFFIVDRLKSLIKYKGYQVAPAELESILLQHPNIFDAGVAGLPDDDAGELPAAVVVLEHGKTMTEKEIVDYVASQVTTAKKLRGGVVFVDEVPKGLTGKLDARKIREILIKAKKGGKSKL
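Biochemical qHTS of compounds, final roughly 60 µM downward over six points, against 10 nM purified firefly luciferase using Km concentrations of substrates (10 uM D-luciferin, 10 uM ATP) in Tris acetate pH 7.5 buffer; luminescence output.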
ELG1 repair inh = qHTS screen for small molecules that inhibit ELG1-dependent DNA repair in human embryonic kidney (HEK293T) cells expressing luciferase-tagged ELG1. hit rate 2.3% among 330,000. HEK293T ELG1-luciferase reporter, luminescence, 16 h; DNA damage induced by 5-fluorouridine. Potency, µM (top dose mostly 46.1 µM), inactives show top-dose activity change, negative = inhibition, actives largely listed as inhibitors; note: % is set by controls: 0 for no effect and ±100 for the full control effect; nearly all actives have a fitted effect of over 55% in size
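DMSO vehicle served as the neutral condition. Each well held 2,000 cells given 5-fluorouridine plus compound; after 16 hr at 37 °C/5% CO2, ONE-Glo was added and luciferase measured 30 min later.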
NPC1 promoter act = qHTS Assay for NPC1 Promoter Activators | AID 485313, 2010 | Potency, µM (series often up to 9.22 µM), inactives show at the top dose activation, hits mostly activators | hit rate 2.4% among 320,000 | Huh7 NPC1 promoter luciferase reporter, 24 h; note: % of control where 0% means no effect; nearly all actives have a fitted effect of over 60% in size
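Huh7 reporter cells (NPC1 promoter driving luciferase) are dosed with compound for 24 h at 37 °C, 5% CO2; luciferase detection reagent is then added and luminescence measured after 10 min at ambient temperature.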
Rab9 promoter act = qHTS Assay for Rab9 Promoter Activators | Huh7 Rab9 promoter-luciferase reporter, luminescence, 24 h | AID 485297, 2010 | hit rate 2.8% among 320,000 | Potency, µM (top dose mostly 9.22 µM), inactives show top-dose activation, negative = inhibition, most hits filed as activators; note: % of control where 0% means no effect; nearly all actives have a fitted effect of over 60% in size
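Stable Rab9-luc Huh7, 1500 cells/well, 2 h settle; cmpd in DMSO, 24 h, 37 °C/5% CO2; luciferase reagent 10 min RT; luminescence.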
An asterisk follows results filed as active; ? = inconclusive; / = not tested or not shown; [ ] = another dose, or the depositor's remark. Calls come from the whole dose curve; as a rule, active = well fitted curve in the direction sought with a large enough effect; inconclusive = small, poorly fitted or top-dose-only effect, or another doubt; inactive = no such curve, though single readings can be large; an effect the other way counts as inactive or inconclusive. Potency is the fitted concentration of half-maximal effect.

SMILES	SMN2 splice enh	ELG1 genotoxic	FLuc counter	ELG1 repair inh	NPC1 promoter act	Rab9 promoter act
CCOc1ccccc1C(=O)Nc1nnc(SCC(=O)N2CCOCC2)s1	-16%	-15%	-13%	0%	4%	15%
CN1CCc2c(sc(NC(=O)Cc3ccccc3)c2C(N)=O)C1	/	5%	5%	7%	1%	6%
CCc1c(C#N)sc(C(N)=O)c1CC	/	-7%	0%	10µM*	-1%	-2%
COc1cc(-c2nnn(CC(=O)N3CCOCC3)n2)cc(OC)c1OC	-11%	0%	-2%	23%	1%	-1%
N#CC1(NC(=O)COC(=O)c2cc([N+](=O)[O-])ccc2N2CCOCC2)CCCCC1	/	2%	1%	2%	0%	-5%
O=C1/C(=C\c2ccc(Br)o2)Cc2ccccc21	-25%	?	15µM*	?	0%	2%
O=C(NCCCc1ccccc1)c1cccs1	-9%	12%	?	?	?	26%
O=C(c1ccc(Cl)cc1)c1cnc(Nc2ccccc2Cl)s1	22µM*	?	1.5µM*	?	1.8µM*	1.1µM*
CC(C)c1ccc(/C=C2\SC(=O)N(CC(=O)NC3CCS(=O)(=O)C3)C2=O)cc1 (stereo unspecified)	/	9%	1.1µM*	?	4µM*	?
O=C(c1cc(COc2ccc(F)cc2F)on1)N1CCSCC1	/	21µM*	15µM*	?	?	2.5µM*
c1ccc(N2CCN(c3ncnc4sc5c(c34)CCC5)CC2)cc1	-30%	-6%	0%	16µM*	-2%	-1%
O=C(Nc1nc(=O)c2ccccc2s1)c1ccccc1	43%	7.3µM*	4.3µM*	?	0%	20%
CCOc1cccc(-c2cc(C(=O)Nc3ccon3)c3ccccc3n2)c1	/	-6%	?	13µM*	-5%	3%
COC(=O)c1cc(OC)c(OC)cc1NC(=O)Nc1ccc(OC)cc1	-8%	0%	3%	-3%	-4%	-2%
CCN(CC)S(=O)(=O)c1ccc2c(c1)nc(SCC(=O)N1CCCCCC1)n2-c1ccc(OC)cc1	10%	-1%	5%	5.2µM*	-4%	-4%
COCCNC(=O)c1ccc2ccccc2n1	4%	0%	-6%	6%	14%	15%
Cc1nc2ccccn2c1-c1csc(Nc2cccc(O)c2)n1	/	2%	-7%	?	1%	-1%
CCc1nc2ccc(C(=O)Nc3cccc(C(C)=O)c3)cc2nc1CC	/	-1%	?	18µM*	10%	-4%
CCOC(=O)Cc1c(C(=O)OCC)nnc2c(-c3ccccc3)c(C)nn12	-2%	/	-18%	/	/	/
Cc1ccc(NC(=S)NC(=O)Cc2ccccc2)c(O)c1	/	6%	15µM*	23%	22%	3%
Cc1ccc(/C=C/C2=NN(C)C(=O)CC2)cc1	11µM*	?	6.7µM*	?	3.5µM*	0.89µM*
O=C(Nc1ccc(S(=O)(=O)N2CCCCC2)cc1)c1ccc(Cl)nc1	/	-8%	/	?	/	/
Cc1ccc(NC(=O)C(=O)NN=C2CCCC2)cc1C	/	7%	13µM*	-5%	19%	?
Brc1ccc(-c2ccc(CNCc3ccccn3)o2)cc1	/	3%	15µM*	28%	24%	3%
CCOc1nc(NC(=O)NS(=O)(=O)c2cccc(Cl)c2)nc(-c2ccccc2)n1	?	13%	?	?	0%	-2%
COC(=O)/C(=C\Nc1ccc(Oc2ccc(F)cc2F)nc1)NC(=O)c1ccccc1	/	10%	2%	8%	1%	-2%
COc1cc(/C=C/c2ccc3cccc(O)c3n2)cc(OC)c1OC	/	?	?	?	26%	23%
